Among the data in PubChem BioAssay (Tox21) are Potency and outcome values, retold here.

Inconclusive results are not listed. The source made the active and inactive calls. Unless noted, calls come from the whole dose curve.

The nature of experiment [1]: Nuclear factor erythroid 2-related factor 2/antioxidant responsive element (Nrf2/ARE) small molecule agonists: qHTS cell viability counter screen in human keratinocytes (AID 1919968; active = well fitted curve in the direction sought with a large enough effect in the repeat runs; an effect the other way counts as inactive or inconclusive; note: nearly all actives have a fitted effect of over 55% in size; note: potency is the fitted concentration of half-maximal effect). A digest of the protocol:
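Seed 1,500 KeratinoSens cells per well, then incubate 5 h at 37 C/5% CO2. Add compounds in DMSO and incubate 23 h. Add CellTiter-Fluor, wait 1 h and read fluorescence.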
For orientation: Quantitative high-throughput screening tests each substance at several concentrations.

The nature of experiment [2]: Nuclear factor erythroid 2-related factor 2/antioxidant responsive element (Nrf2/ARE) small molecule agonists: luciferase reporter gene qHTS assay in human keratinocytes (AID 1919969). Note: nearly all actives have a fitted effect of over 35% in size. Note: potency is the fitted concentration of half-maximal effect. In general terms: A reporter such as luciferase makes a cellular process visible.
In experiment [3] the target is Gonadotropin-releasing hormone receptor (Homo sapiens) (UniProt P30968). As to the kind of experiment: Human gonadotropin-releasing hormone receptor (GnRHR) small molecule agonists, calcium flux assay in GnRHR-HEK293 cells (AID 1920063). Note: nearly all actives have a fitted effect of over 35% in size. A digest of the protocol: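 Cells: HEK293 stably expressing human GnRHR. Steps: overnight (18 h) culture, 1 h calcium dye loading at 37 C, compound addition, kinetic fluorescence read at 480/540 nm. Each compound tested at 15 concentrations in triplicate.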
In general terms: Calcium assays in cells follow changes in intracellular calcium, usually with a dye or a luminescent sensor.

Experiment [4] concerns the target KiSS-1 receptor (Homo sapiens) (UniProt Q969F8). The experiment is described as follows: Human kisspeptin (KISS1R) small molecule agonists, calcium flux assay in KISS1R-HEK293 cells (AID 1920064; active = well fitted curve in the direction sought with a large enough effect in the repeat runs; an effect the other way counts as inactive or inconclusive). A digest of the protocol: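 Cells plated and incubated 18 h; dye added, 1 h at 37 C; compounds in DMSO pinned in; signal read at 480/540 nm every second for 3 min. Each compound tested at 15 concentrations in triplicate.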

The nature of experiment [5]: G protein-coupled receptor (GPCR) small molecule agonists, calcium flux assay: HEK293 wild type cell line counter screen (AID 1920065). A digest of the protocol: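 Counter-screen of the Tox21 10K library for non-specific calcium release: dye-loaded cells received compounds in DMSO and were monitored by kinetic fluorescence (480/540 nm, 3 min). Fifteen concentrations, run in triplicate.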

Experiment [6] can be described thus: p53 small molecule agonists, cell-based qHTS assay with human liver microsomes (AID 1963577).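 Note: p53 response element beta-lactamase reporter cells with liver microsomes plus NADPH.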 A digest of the protocol: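 Metabolically competent format: test substances, human liver microsomes and NADPH (both 0.5 mg/mL final) incubated with p53RE-bla cells 16 h at 37 C. Beta-lactamase reporter signal then quantified by fluorescence.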
Experiment [7] in a line: p53 small molecule agonists, cell-based qHTS assay with rat liver microsomes (AID 1963578). A digest of the protocol:
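Each plate received p53RE-bla cells, then compound, then rat liver microsomes and NADPH (both 0.5 mg/mL final). Plates were held 16 h at 37 C, and beta-lactamase activity was detected with LiveBLAzer over 2 h.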

A short description of experiment [8]: p53 small molecule agonists, cell-based qHTS assay with human liver microsomes: qHTS cell viability counter screen (AID 1963579). Note: nearly all actives have a fitted effect of over 45% in size. A digest of the protocol:
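Tox21 library compounds, delivered from DMSO stocks, were tested on p53RE-bla cells together with 0.5 mg/mL human liver microsomes and 0.5 mg/mL NADPH (final) over 16 h at 37 C; CellTiter-Glo luminescence served as the cytotoxicity measure.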

The nature of experiment [9]: p53 small molecule agonists, cell-based qHTS assay with rat liver microsomes: qHTS cell viability counter screen (AID 1963580). Note: nearly all actives have a fitted effect of over 45% in size. The essentials:
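HCT-116 p53RE-bla, 4,000 cells/well, 5 h pre-incubation; cpd + rat liver microsomes 0.5 mg/mL + NADPH 0.5 mg/mL (final); 16 h, 37 C; CellTiter-Glo, 30 min RT; luminescence.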

Experiment [10] can be described thus: p53 small molecule agonists, cell-based qHTS assay: qHTS cell viability counter screen (AID 1963581). Note: nearly all actives have a fitted effect of over 45% in size. Note: potency is the fitted concentration of half-maximal effect. The essentials:
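Cells: HCT-116 with p53 response element-driven beta-lactamase. Treatment: 16 h, 37 C, compounds in DMSO. Read: CellTiter-Glo luminescence after 30 min RT.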

The target of experiment [11] is 5-hydroxytryptamine receptor 2A (Homo sapiens) (UniProt P28223). As to the kind of experiment: 5-hydroxytryptamine receptor 2A (HTR2A) small molecule agonists, cell-based qHTS assay (AID 1963587). Note: nearly all actives have a fitted effect of over 30% in size. A digest of the protocol: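 Kinetic calcium-flux fluorescence (2 min, 1 sec intervals) after compound addition in agonist mode. HTR2A-CHO cells were cultured 18 h, then dye-loaded 1 h at 37 C.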

In experiment [12] the target is Muscarinic acetylcholine receptor M1 (Homo sapiens) (UniProt P11229). As to the kind of experiment: Cholinergic receptor muscarinic 1 (CHRM1) small molecule antagonists, cell-based qHTS assay (AID 1963588). Note: nearly all actives have a fitted effect of over 40% in size. The essentials:
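CHRM1-CHO calcium-flux assay, antagonist mode. Cells were seeded 18 h, dye-loaded 1 h at 37 C and given compound for 5 min at RT, then acetylcholine was added at 50nM. FDSS fluorescence was read 3 min; 15 concentrations, three runs.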

For experiment [13] the target is unchanged. The experiment is described as follows: Cholinergic receptor muscarinic 1 (CHRM1) small molecule agonists, cell-based qHTS assay (AID 1963589). Note: nearly all actives have a fitted effect of over 35% in size. The essentials: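 Agonist-mode qHTS in CHO cells stably carrying human muscarinic M1. Intracellular calcium is tracked by fluorescence every second after compound transfer; each compound runs at 15 concentrations in three independent runs.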

Experiment [14] in a line: cAMP Responsive Elements (CRE) small molecule agonists, cell-based qHTS assay (AID 1963590). The essentials:
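Agonist mode qHTS in CRE-bla HEK 293T cells: compounds dosed from DMSO for 3 h at 37 C/5% CO2, followed by LiveBLAzer B/G FRET substrate for 2 h at room temperature.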

A short description of experiment [15]: cAMP Responsive Elements (CRE) small molecule antagonists, cell-based qHTS assay (AID 1963591; active = well fitted inhibition curve with a large enough effect in the signal ratio in the repeat runs, not every such curve was filed as active; the % refers to the signal ratio). A digest of the protocol:
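Antagonist mode: test compounds are co-incubated with the adenylyl cyclase activator NKH477 (0.25 uM final) on CRE-bla HEK293T cells for 3 h at 37 °C, followed by LiveBLAzer substrate loading.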

In experiment [16] the target is Beta-2 adrenergic receptor (Homo sapiens) (UniProt P07550). The experiment is described as follows: Adrenergic beta2 receptor (ADRB2) small molecule antagonists, cell-based qHTS assay (AID 1963592). Note: series mostly up to about 92 µM; nearly all actives have a fitted effect of over 50% in size. A digest of the protocol: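 Cells (CHO, stable ADRB2 overexpression) incubated 18-20hr at 37C; compounds added from DMSO; agonist mix (1nM isoproterenol, 100uM IBMX, 25uM Ro-20-1724) added; 0.5hr RT; d2-cAMP and anti-cAMP-cryptate added; 1hr RT; 665/615 nm read.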

In experiment [17] the target is D(2) dopamine receptor (Homo sapiens) (UniProt P14416). As to the kind of experiment: Dopamine D2 receptor (DRD2) small molecule antagonists, cell-based qHTS assay (AID 1963595; active = well fitted inhibition curve with a large enough effect in the signal ratio in the repeat runs, with a control signal flat; the % refers to the signal ratio). The essentials:
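Human DRD2 antagonist qHTS measuring cAMP by HTRF. The cells are exposed to compound for 10 min, then to NKH477 (200 nM) and quinpirole (12 nM) for 30 min at RT, with Ro20-1724 (0.1 mM) present throughout.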

In experiment [18] the target is Beta-2 adrenergic receptor (Homo sapiens) (UniProt P07550). As to the kind of experiment: Adrenergic beta2 receptor (ADRB2) small molecule agonists, cell-based qHTS assay (AID 1963593).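 Note: CHO cells stably overexpressing human ADRB2.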 A digest of the protocol: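 CHO cells stably over-expressing ADRB2 were plated overnight at 37C, then dosed with compounds plus a stimulation mix containing 100uM IBMX and 25uM Ro-20-1724 for 0.5hr at room temperature. cAMP was measured by HTRF competition, 1hr.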

For experiment [19], the target named is D(2) dopamine receptor (Homo sapiens) (UniProt P14416). The experiment is described as follows: Dopamine D2 receptor (DRD2) small molecule agonists, cell-based qHTS assay (AID 1963594). Note: nearly all actives have a fitted effect of over 35% in size. The essentials:
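cAMP accumulation in DRD2-HEK293 cells measured by HTRF after 1 h detection; compounds added 10 min before NKH477 (200nM […]) forskolin-analogue stimulation, 30 min at room temperature, with Ro20-1724 present at 0.1 mM final.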

Experiment [20] in a line: p53 small molecule agonists, cell-based qHTS assay (AID 1963582; active = well fitted activation curve with a large enough effect in the signal ratio in the repeat runs, not every such curve was filed as active; the % refers to the signal ratio). The essentials: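 Quantitative HTS in p53RE-bla cells: after a 5 h settling period, compounds delivered in DMSO were left on cells for 16 h at 37 C, and reporter induction was measured as fluorescence following 2 h substrate loading.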

Chain of Muscarinic acetylcholine receptor M1 (Homo sapiens) (P11229 whole entry, looked up): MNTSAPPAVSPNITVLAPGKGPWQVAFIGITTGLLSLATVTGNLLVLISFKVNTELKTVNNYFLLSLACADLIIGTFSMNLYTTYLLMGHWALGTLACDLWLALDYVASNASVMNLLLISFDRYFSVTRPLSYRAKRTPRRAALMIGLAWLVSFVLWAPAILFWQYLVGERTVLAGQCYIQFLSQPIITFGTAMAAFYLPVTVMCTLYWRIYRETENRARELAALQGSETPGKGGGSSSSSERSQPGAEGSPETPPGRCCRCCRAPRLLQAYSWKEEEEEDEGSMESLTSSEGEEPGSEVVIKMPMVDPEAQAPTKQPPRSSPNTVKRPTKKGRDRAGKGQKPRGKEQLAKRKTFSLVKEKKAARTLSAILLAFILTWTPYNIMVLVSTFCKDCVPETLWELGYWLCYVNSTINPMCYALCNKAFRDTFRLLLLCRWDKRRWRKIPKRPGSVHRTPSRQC
Chain of D(2) dopamine receptor (Homo sapiens) (P14416 whole entry, looked up): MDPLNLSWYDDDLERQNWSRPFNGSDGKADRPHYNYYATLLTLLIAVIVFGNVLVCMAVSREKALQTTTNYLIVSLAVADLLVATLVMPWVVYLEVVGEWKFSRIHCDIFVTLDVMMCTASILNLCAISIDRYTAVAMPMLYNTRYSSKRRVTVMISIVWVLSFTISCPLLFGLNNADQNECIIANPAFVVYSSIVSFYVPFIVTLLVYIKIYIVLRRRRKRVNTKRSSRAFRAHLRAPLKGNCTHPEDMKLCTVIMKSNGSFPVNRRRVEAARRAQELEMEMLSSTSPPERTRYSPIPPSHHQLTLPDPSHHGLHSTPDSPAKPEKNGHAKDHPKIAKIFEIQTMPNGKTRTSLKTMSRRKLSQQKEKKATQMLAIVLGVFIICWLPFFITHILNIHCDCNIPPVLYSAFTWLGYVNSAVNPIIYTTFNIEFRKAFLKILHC
Chain of KiSS-1 receptor (Homo sapiens) (Q969F8 whole entry, looked up): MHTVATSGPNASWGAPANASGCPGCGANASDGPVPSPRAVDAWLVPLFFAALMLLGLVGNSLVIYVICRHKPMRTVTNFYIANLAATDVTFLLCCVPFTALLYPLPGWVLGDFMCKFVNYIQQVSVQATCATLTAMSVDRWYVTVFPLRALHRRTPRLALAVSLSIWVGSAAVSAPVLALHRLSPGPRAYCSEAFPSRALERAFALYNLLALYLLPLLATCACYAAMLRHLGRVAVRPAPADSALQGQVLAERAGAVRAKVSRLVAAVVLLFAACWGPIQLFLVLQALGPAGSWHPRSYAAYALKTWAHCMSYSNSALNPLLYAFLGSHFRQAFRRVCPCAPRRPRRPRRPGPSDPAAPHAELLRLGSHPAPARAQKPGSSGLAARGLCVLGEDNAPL
Chain of Gonadotropin-releasing hormone receptor (Homo sapiens) (P30968 whole entry, looked up): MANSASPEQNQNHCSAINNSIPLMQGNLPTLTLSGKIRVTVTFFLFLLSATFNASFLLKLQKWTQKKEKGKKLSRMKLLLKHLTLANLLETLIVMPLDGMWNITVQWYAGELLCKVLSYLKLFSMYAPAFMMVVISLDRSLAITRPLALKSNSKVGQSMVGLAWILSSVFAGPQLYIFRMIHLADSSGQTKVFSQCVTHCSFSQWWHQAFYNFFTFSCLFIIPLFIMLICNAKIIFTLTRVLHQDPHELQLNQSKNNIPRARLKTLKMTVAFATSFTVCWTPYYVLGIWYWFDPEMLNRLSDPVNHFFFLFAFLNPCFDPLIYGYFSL
Chain of Beta-2 adrenergic receptor (Homo sapiens) (P07550 whole entry, looked up): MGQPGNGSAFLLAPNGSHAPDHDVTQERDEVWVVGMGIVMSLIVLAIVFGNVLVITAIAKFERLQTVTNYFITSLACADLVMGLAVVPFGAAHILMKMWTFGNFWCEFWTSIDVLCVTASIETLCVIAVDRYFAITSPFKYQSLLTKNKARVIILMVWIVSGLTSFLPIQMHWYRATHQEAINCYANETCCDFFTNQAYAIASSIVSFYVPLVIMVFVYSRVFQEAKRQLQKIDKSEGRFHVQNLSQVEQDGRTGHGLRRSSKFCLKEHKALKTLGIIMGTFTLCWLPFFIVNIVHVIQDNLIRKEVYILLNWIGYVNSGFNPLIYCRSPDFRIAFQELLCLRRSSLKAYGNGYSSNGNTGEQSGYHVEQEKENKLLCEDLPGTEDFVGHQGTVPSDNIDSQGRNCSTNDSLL
Chain of 5-hydroxytryptamine receptor 2A (Homo sapiens) (P28223 whole entry, looked up): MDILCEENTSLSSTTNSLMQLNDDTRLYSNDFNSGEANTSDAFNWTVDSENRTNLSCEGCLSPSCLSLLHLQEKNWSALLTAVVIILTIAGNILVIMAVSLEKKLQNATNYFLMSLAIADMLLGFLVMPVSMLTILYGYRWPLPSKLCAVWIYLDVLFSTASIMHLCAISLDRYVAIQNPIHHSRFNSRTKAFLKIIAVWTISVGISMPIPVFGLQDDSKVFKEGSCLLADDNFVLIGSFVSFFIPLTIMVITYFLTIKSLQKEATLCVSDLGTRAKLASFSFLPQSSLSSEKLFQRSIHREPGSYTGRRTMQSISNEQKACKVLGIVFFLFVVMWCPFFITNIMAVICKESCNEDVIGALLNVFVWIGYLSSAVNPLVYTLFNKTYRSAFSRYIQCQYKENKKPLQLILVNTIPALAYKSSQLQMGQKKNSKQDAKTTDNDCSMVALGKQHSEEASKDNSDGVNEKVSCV

`Cc1c(C2(c3cc(Br)c(O)c(Br)c3C)OS(=O)(=O)c3ccccc32)cc(Br)c(O)c1Br`: the results for the Potency in experiment [1] and in experiment [10] were 21 µM (active) and 22.3 µM (active), respectively. The Potency result in experiment [2], in [3], in experiment [6], in experiment [7], in experiment [8] and in experiment [9] was “inactive” each time. Moreover, the Potency entry in [11], in experiment [12], in experiment [13], in experiment [14] and in experiment [15] was “inactive” in each case. The outcome in experiment [4] and in experiment [5] was inactive.

For `C[Si]1(C)O[Si](C)(C)O[Si](C)(C)O1`, the Potency entry in experiment [1], in experiment [2], in [3], in experiment [6], in experiment [7] and in experiment [8] was “inactive” each time. Moreover, the Potency entry in experiment [9], in experiment [10], in [11], in experiment [12], in [13] and in [14] was “inactive” each time. In addition, the Potency entry in [16] and in [17] was “inactive” throughout. Further, the outcome in [4] and in [5] was inactive.

On to `Oc1ccc(Oc2ccccc2)cc1`, for which the Potency result in experiment [1], in experiment [2], in experiment [3], in experiment [6], in experiment [7] and in [8] was “inactive” each time. Besides, the Potency result in [9], in experiment [10], in experiment [11], in experiment [12], in experiment [13] and in [14] was “inactive” throughout. Further, the Potency entry in experiment [16], in experiment [18], in experiment [19] and in [17] was “inactive” in each case. Moreover, the outcome in experiment [4] and in [5] was inactive.

As to `CCCCCC(=O)OCC`, the Potency result in experiment [1], in experiment [2], in experiment [3], in [6], in [7] and in experiment [8] was “inactive” throughout. The Potency entry in experiment [9], in experiment [10], in experiment [11], in [12], in experiment [13] and in [14] was “inactive” in each case. The Potency result in experiment [15], in experiment [16], in experiment [18], in experiment [19] and in experiment [17] was “inactive” each time. The outcome in [4] and in [5] was inactive.

Consider `CCCOc1ccccc1-c1nc2n[nH]nc2c(=O)[nH]1`, for which the Potency result in experiment [1], in experiment [2], in experiment [3], in [6], in experiment [7] and in experiment [8] was “inactive” throughout. In addition, the Potency result in [9], in [10], in experiment [20], in [16] and in experiment [17] was “inactive” throughout. For the same molecule, the result in [4] and in experiment [5] was inactive.

With `CCOC(=O)C1=NN(c2ccc(Cl)cc2Cl)C(C)(C(=O)OCC)C1` (configuration not stated), the Potency entry in [1], in experiment [2], in [3], in experiment [6], in experiment [7] and in [8] was “inactive” each time. In addition, the Potency result in experiment [9], in experiment [10], in [11], in experiment [13], in experiment [14] and in experiment [15] was “inactive” in each case. For the same molecule, the Potency result in experiment [16], in experiment [19] and in experiment [17] was “inactive” each time. Also, the outcome in experiment [4] and in [5] was inactive.

As to `Oc1ccc(-c2ccc(O)cc2)cc1`, the Potency result in experiment [1], in [3], in [6], in experiment [7], in experiment [8] and in experiment [9] was “inactive” in each case. The Potency entry in experiment [10], in experiment [11], in experiment [12], in experiment [15], in experiment [16] and in experiment [19] was “inactive” throughout. Moreover, the Potency result in experiment [17] is “inactive”. Further, the Potency in experiment [2] was 30.8 µM (active). Further, the result in experiment [4] and in experiment [5] was inactive.

Turning to `CC(=O)Nc1cccc(C)c1`, the Potency result in experiment [1], in experiment [2], in experiment [3], in experiment [6], in [7] and in experiment [8] was “inactive” throughout. Besides, the Potency entry in [9], in [10], in experiment [11], in experiment [13], in [14] and in experiment [16] was “inactive” throughout. The Potency entry in [19] and in experiment [17] was “inactive” in each case. Also, the outcome in experiment [4] and in experiment [5] was inactive.

As to `C[Si](NC1CCCCC1)(NC1CCCCC1)NC1CCCCC1`, the Potency result in experiment [1], in [2], in experiment [3], in [6], in [7] and in [8] was “inactive” each time. Besides, the Potency entry in experiment [9], in experiment [10], in [11], in [12], in experiment [13] and in experiment [16] was “inactive” in each case. The Potency result in [18], in [19] and in [17] was “inactive” throughout. Moreover, the outcome in experiment [4] and in experiment [5] was inactive.
